Screening results deposited in PubChem BioAssay by several laboratories.
The list is not random: actives were taken first. Their share in the collection is about 1%.
CR mimetic SO = reduction of superoxide in aged yeast, primary screen, HTS | S. cerevisiae aged cells, superoxide DHE fluorescence; hits give low values | superoxide response (% of plate mean), % at 10 µM | 0.18% of 330,000 active | AID 2690, 2010;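 active = superoxide response under a set limit, about three screen SD below normal, cut at about 65% in these data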;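 also: yeast aged for seven days with compound at 30 °C before DHE staining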
hiPSC survival = enhancers of single-cell hiPSC survival, primary screen, ATPlite luminescence. 100% = ROCK inhibitor wells, 0% = DMSO. survival enhancement, % at 20 µM. 0.044% of 360,000 active. AID 602274, 2012; in the data active = survival enhancement above about 18%;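 also: cells exposed to compounds for 16 hours before the ATP read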
CTSL1 counter = Fasciola hepatica cathepsin L1 inhibitors, primary screen, counter-screen for PFM18AAP inhibitor project, biochemical, QFRET, fluorogenic peptide substrate | recombinant F. hepatica cathepsin L1, Z-Leu-Arg-MCA fluorescence | inhibition, % at 5.96 µM | 0.49% of 300,000 active;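 active = inhibition above the mean of all tested compounds plus 3 SD, set per screening campaign, cut at about 17% in these data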
V-ATPase pH = regulators of yeast V-ATPase proton pumping, primary screen, pHLuorin cytosolic pH fluorescence. S. cerevisiae. response, % at 10 µM. 0.37% of 350,000 active; in the data active = response mostly above about 7.3%, no sharp cut-off; inactive = mostly below about 5.4%; also: actives read high
Large screens that a line does not name were inactive.

Cc1cc(C(C)(C)C)ccc1OCCCCN1CCCC1	none
COc1ccc(C(=O)c2c(C(F)(F)F)oc3c2C(=O)c2ccccc2C3=O)cc1OC	CTSL1 counter 30.6
Cc1ccc(NCCC(=O)c2cccc([N+](=O)[O-])c2)c(C)c1	none
COc1ccc(CS(=O)(=O)/C(Cl)=C(/Cl)C(=O)Nc2ccc(OC)nc2)cc1	hiPSC survival 37
O=C(NC1CCCN(Cc2ccc(Cl)cc2)C1)c1c(F)ccc(F)c1F (stereo not given)	CTSL1 counter 64
CCCCNC(=O)c1ccc(C)c(NC(=O)C2=C(C)OCCS2)c1	none
CC1CCCCN1S(=O)(=O)c1ccc2c(c1)CCN2C(=O)C1CC1 (stereo not given)	none
Cn1c2ccccc2c2c(C(=O)O)cn(C3CCCC3)c(=O)c21	CTSL1 counter 17.8
Oc1ccc(-c2csc(Nc3ncccn3)n2)c(O)c1	V-ATPase pH 15
COc1ccc(C2CC(c3cccs3)=NN2C(=O)CCl)cc1OC (stereo not given)	CTSL1 counter 58
CC(=O)N(CCC(c1ccccc1)c1ccco1)Cc1cccs1 (stereo not given)	CTSL1 counter 22
CCOC(=O)c1nc(NCc2ccccc2)sc1C	none
Cc1sc(NC(=O)CCl)c(C(=O)c2ccccc2)c1C	CTSL1 counter 53
CS(=O)(=O)NCCCNc1ccc(Cl)cc1[N+](=O)[O-]	none
CCn1cc(C(=O)OCC(=O)NCc2ccccc2Cl)c(=O)c2ccc(C)nc21	CTSL1 counter 17
CCN1CCN(CCCNC(=O)c2ccc3c(c2)N(Cc2ccccc2)CCS3)CC1	CTSL1 counter 42
CCCNC(=O)Cn1c(=O)oc2cc(S(=O)(=O)N3CCCC3)ccc21	none
Cc1ccc(NC(=S)N2CCC(c3ccc(C)cc3)C2)cc1 (stereo not given)	CTSL1 counter 54
c1coc(-c2nnc(-c3ccco3)nn2)c1	CTSL1 counter 23
CCOC(=O)Nc1cccc(OCC(=O)Nc2ccc3c(c2)CCC3)c1	none (no result: CTSL1 counter)
COc1cc(C(=O)N2CCN(C3CCCCC3)CC2)cc(OC)c1OC	none
Cn1c(CNC(=O)CCNC(=O)c2cccc(Br)c2)cc(=O)n(C)c1=O	CTSL1 counter 36.1
Cc1ccccc1C(=O)OC1OC(=O)C(Cl)=C1Nc1ccc(C(=O)O)cc1 (stereo not given)	none
COCCN(C(=O)CCl)C(C(=O)NC1CCCCC1)c1ccccc1C (stereo not given)	CTSL1 counter 27
COc1cccc(-c2ccc(NC(=O)C3CCCN(CCCn4cccn4)C3)cc2)c1 (stereo not given)	none
NC(=O)C1CCN(C(=O)CN(c2cccc(C(F)(F)F)c2)S(=O)(=O)c2ccccc2)CC1	none
Cc1c(NC(=O)Nc2cccs2)cccc1[N+](=O)[O-]	CTSL1 counter 16.8
CCOc1ccc2nc(NCCCNS(=O)(=O)c3ccc(F)cc3)c(C#N)cc2c1	none
Cc1cc(/C=N/NC(N)=S)c(O)c(/C=N/NC(N)=S)c1	CTSL1 counter 19
C=CCC1NS(=O)(=O)OCC1C(C)C (stereo not given)	none
Cn1cc(-c2csc(C(O)c3ccccc3)n2)cn1 (stereo not given)	none (no result: CR mimetic SO, CTSL1 counter, V-ATPase pH)
CSc1ccccc1NC(=O)CN(c1cccc(C)c1)S(C)(=O)=O	V-ATPase pH 13
O=[N+]([O-])c1ccc(N2CCN(c3ccccc3Cl)CC2)cn1	CTSL1 counter 20.7
O=C(Nc1cc(Cl)ccc1-n1cncn1)c1ccc([N+](=O)[O-])s1	none
COc1ccc(CN(CCC(c2ccccc2)c2ccc(OC(C)C)cc2)C(=O)CCl)cc1OC (stereo not given)	CTSL1 counter 36
COc1ccc(NS(=O)(=O)c2cccc(C(=O)N3CCN(C/C=C/c4ccccc4)CC3)c2)cc1	none (no result: CR mimetic SO, CTSL1 counter)
CN1/C(=C\C(=S)NC(=O)c2ccccc2Cl)C(C)(C)c2ccccc21	none
CCOc1ccc(OCC(=O)c2c(O)c3ccccc3oc2=O)cc1	none
CCOc1cc(N2CCOCC2)c(OCC)cc1NC(=O)COC(=O)c1ccc(Cl)cc1N	none (no result: CTSL1 counter)
COc1ccccc1N(CC(O)Cn1c2ccccc2c2ccccc21)S(=O)(=O)c1ccccc1 (stereo not given)	none
Cc1ccc(NC2=C(Cl)C(=O)OC2OC(=O)c2ccco2)cc1C (stereo not given)	CTSL1 counter 54.1
Cc1cccc(NC(=S)N2CCN(Cc3ccccc3)CC2)c1C	V-ATPase pH 16
CC(C)(C)c1ccc(C(=O)NCC(=O)OCC(=O)Nc2ccc3c(c2)OCCO3)cc1	none
CCn1c(COc2ccccc2C)nnc1SCC(=O)CC(=O)Nc1ccccc1	CTSL1 counter 25
CCCC(=O)N1CCN(Cc2ccc3c(c2)OCO3)CC1	none
COc1ccc(C(=O)NC(=S)NNC(=O)c2ccc3ccccc3n2)cc1	CR mimetic SO 63
